Data reported in PubChem BioAssay AID1159580 (chemical genetic matrix, 2015).
“And” between values parts separate entries of the source, which are not always exact repeats. Equal entries are not always repeated. The whole screen tested about 5,500 compounds, of which about 2,000 (36%) were called active. Inconclusive results (about 18%) are left out. Rule as the data show it: active = normalized growth mostly below about 0.91 (no sharp cut-off); inconclusive = no clear call, values can overlap the other calls; inactive = mostly above about 0.92. This is one part of the list.

Assay: chemical genetic growth profiling, strain panel (AID 1159580);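 also: tested at 20 µM; growth read once vehicle control cultures reached saturation at 30 °C; 1 = growth at the plate median or of vehicle wells; lower values mean less growth of the strain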
Details: S. cerevisiae deletion strains, growth OD

Measured: normalized growth

CC(C)=CCc1c2c(c3occ(-c4ccc(O)cc4)c(=O)c3c1O)C=CC(C)(C)O2
active: locus YAL013W, strain DEP1, stronger effect = lower value 0.718 | locus YAL030W, strain snc1, stronger effect = lower value 0.876 | locus YBL061C, strain skt5, stronger effect = lower value 0.739 | locus YBR009C, strain hhf1, stronger effect = lower value 0.882 | locus YBR023C, strain chs3, stronger effect = lower value 0.747 | locus YBR231C, strain swc5, stronger effect = lower value 0.751 | locus YBR279W, strain paf1, stronger effect = lower value 0.796 | locus YCL011C, strain gbp2, stronger effect = lower value 0.881 | locus YCL016C, strain dcc1, stronger effect = lower value 0.869 | locus YDL035C, strain GPR1, stronger effect = lower value 0.72 | locus YDL074C, strain BRE1, stronger effect = lower value 0.727 | locus YDL134C, strain PPH21, stronger effect = lower value 0.736 | locus YDL192W, strain arf1, stronger effect = lower value 0.859 | locus YDR069C, strain doa4, stronger effect = lower value 0.711 | locus YDR162C, strain NBP2, stronger effect = lower value 0.664 | locus YDR297W, strain sur2, stronger effect = lower value 0.828 | locus YDR318W, strain mcm21, stronger effect = lower value 0.911 | locus YDR388W, stronger effect = lower value 0.917 | locus YEL061C, strain CIN8, stronger effect = lower value 0.869 | locus YER015W, strain faa2, stronger effect = lower value 0.653 | locus YER167W, strain BCK2, stronger effect = lower value 0.896 | locus YFR010W, strain ubp6, stronger effect = lower value 0.895 | locus YGL086W, strain mad1, stronger effect = lower value 0.861 | locus YGL173C, strain kem1, stronger effect = lower value 0.666 | locus YGL248W, strain PDE1, stronger effect = lower value 0.705 | locus YGL253W, strain hxk2, stronger effect = lower value 0.87 | locus YHR013C, strain ard1, stronger effect = lower value 0.755 | locus YHR027C, strain rpn1, stronger effect = lower value 0.614 | locus YHR129C, strain ARP1, stronger effect = lower value 0.769 | locus YHR142W, strain chs7, stronger effect = lower value 0.838 | locus YHR200W, strain rpn10, stronger effect = lower value 0.893 | locus YIL066C, strain RNR3, stronger effect = lower value 0.663 | locus YIL073C, strain SPO22, stronger effect = lower value 0.537 | locus YJL095W, strain BCK1 (second series), stronger effect = lower value 0.834 | locus YJL164C, strain tpk1, stronger effect = lower value 0.77 | locus YJL166W, strain qcr8, stronger effect = lower value 0.811 | locus YJL187C, strain SWE1 (second series), stronger effect = lower value 0.77 | locus YJL187C, strain SWE1, stronger effect = lower value 0.803 | locus YJR043C, strain POL32, stronger effect = lower value 0.717 | locus YJR075W, strain HOC1, stronger effect = lower value 0.852 | locus YKL160W, strain elf1, stronger effect = lower value 0.868 | locus YKL190W, strain CNB1, stronger effect = lower value 0.772 | locus YLL026W, stronger effect = lower value 0.915 | locus YLR027C, strain aat2, stronger effect = lower value 0.907 | locus YLR058C, strain SHM2, stronger effect = lower value 0.802 | locus YLR221C, strain rsa3, stronger effect = lower value 0.858 | locus YLR268W, strain sec22, stronger effect = lower value 0.841 | locus YLR320W, strain mms22, stronger effect = lower value 0.863 | locus YLR342W, strain FKS1, stronger effect = lower value 0.775 | locus YLR357W, strain rsc2, stronger effect = lower value 0.814 | locus YLR371W, strain rom2, stronger effect = lower value 0.806 | locus YLR418C, strain cdc73, stronger effect = lower value 0.827 | locus YML016C, strain PPZ1, stronger effect = lower value 0.677 | locus YMR058W, strain fet3, stronger effect = lower value 0.429 | locus YNL128W, strain TEP1, stronger effect = lower value 0.643 | locus YNL153C, strain GIM3, stronger effect = lower value 0.835 | locus YNL209W, strain ssb2, stronger effect = lower value 0.51 | locus YNL233W, strain BNI4, stronger effect = lower value 0.787 | locus YOL006C, strain TOP1, stronger effect = lower value 0.389 | locus YOR061W, strain CKA2, stronger effect = lower value 0.733 | locus YOR069W, strain VPS5, stronger effect = lower value 0.87 | locus YOR070C, strain gyp1, stronger effect = lower value 0.812 | locus YOR083W, strain WHI5, stronger effect = lower value 0.866 | locus YOR106W, strain vam3, stronger effect = lower value 0.634 | locus YOR184W, strain ser1, stronger effect = lower value 0.869 | locus YOR265W, strain rbl2, stronger effect = lower value 0.888 | locus YPL051W, strain arl3, stronger effect = lower value 0.658 | locus YPL106C, strain sse1, stronger effect = lower value 0.793 | locus YPR167C, strain met16, stronger effect = lower value 0.913 | strain wtn01, stronger effect = lower value 0.811
0.886 (active) and 0.97 (inactive): locus YHR030C, strain SLT2, stronger effect = lower value
inactive: locus YAL021C, strain ccr4, stronger effect = lower value 0.962 | locus YAL026C, strain drs2, stronger effect = lower value 0.911 | locus YBR021W, strain FUR4, stronger effect = lower value 0.913 | locus YBR171W, strain sec66, stronger effect = lower value 1.01 | locus YBR229C, strain ROT2, stronger effect = lower value 0.929 | locus YCL029C, strain bik1, stronger effect = lower value 0.926 | locus YCL061C, strain MRC1, stronger effect = lower value 0.947 | locus YCL069W, strain vba3, stronger effect = lower value 0.987 | locus YCR088W, strain abp1, stronger effect = lower value 1.01 | locus YDL005C, strain med2, stronger effect = lower value 0.995 | locus YDL040C, strain nat1, stronger effect = lower value 0.991 | locus YDL101C, strain DUN1, stronger effect = lower value 0.903 | locus YDL185W, strain tfp1, stronger effect = lower value 0.995 | locus YDR001C, strain nth1, stronger effect = lower value 1.01 | locus YDR101C, strain arx1, stronger effect = lower value 0.953 | locus YDR137W, strain rgp1, stronger effect = lower value 1.01 | locus YDR159W, strain sac3, stronger effect = lower value 1.07 | locus YDR195W, strain ref2 1.14 | locus YDR334W, strain swr1, stronger effect = lower value 0.92 | locus YDR335W, strain msn5, stronger effect = lower value 0.981 | locus YDR392W, strain spt3, stronger effect = lower value 0.78 | locus YDR502C, strain sam2, stronger effect = lower value 0.938 | locus YEL003W, strain gim4, stronger effect = lower value 0.94 | locus YEL037C, strain rad23, stronger effect = lower value 0.958 | locus YEL061C, strain CIN8 (second series), stronger effect = lower value 1.01 | locus YER016W, strain bim1, stronger effect = lower value 0.963 | locus YER110C, stronger effect = lower value 0.989 | locus YER111C, strain swi4, stronger effect = lower value 0.969 | locus YER155C, strain BEM2 (second series), stronger effect = lower value 0.956 | locus YER155C, strain BEM2, stronger effect = lower value 0.98 | locus YGL078C, strain dbp3, stronger effect = lower value 1 | locus YGL167C, strain pmr1, stronger effect = lower value 0.976 | locus YGL227W, strain vid30, stronger effect = lower value 1.01 | locus YGL240W, strain doc1, stronger effect = lower value 1.02 | locus YGR135W, strain pre9, stronger effect = lower value 0.955 | locus YGR252W, strain gcn5, stronger effect = lower value 1.03 | locus YHR079C, strain IRE1 (second series), stronger effect = lower value 1 | locus YHR079C, strain IRE1, stronger effect = lower value 0.992 | locus YHR094C, strain hxt1, stronger effect = lower value 1.01 | locus YIL125W, strain kgd1, stronger effect = lower value 0.982 | locus YIR030C, strain dcg1, stronger effect = lower value 0.995 | locus YJL092W, strain hpr5, stronger effect = lower value 0.977 | locus YJL115W, strain asf1, stronger effect = lower value 1.01 | locus YJL129C, strain trk1, stronger effect = lower value 1.02 | locus YJL134W, strain LCB3, stronger effect = lower value 0.944 | locus YJL154C, strain vps35, stronger effect = lower value 1.01 | locus YJL168C, strain set2, stronger effect = lower value 0.996 | locus YJR066W, strain TOR1, stronger effect = lower value 0.906 | locus YKL009W, strain mrt4, stronger effect = lower value 0.961 | locus YKL068W, stronger effect = lower value 1.01 | locus YKL085W, strain MDH1 (second series), stronger effect = lower value 1.02 | locus YKL085W, strain MDH1, stronger effect = lower value 1.02 | locus YKR001C, strain vps1, stronger effect = lower value 0.927 | locus YKR026C, strain gcn3, stronger effect = lower value 1 | locus YKR091W, strain srl3, stronger effect = lower value 0.98 | locus YLL001W, strain dnm1, stronger effect = lower value 0.937 | locus YLL041C, strain sdh2, stronger effect = lower value 0.982 | locus YLR039C, strain RIC1, stronger effect = lower value 0.863 | locus YLR102C, strain apc9, stronger effect = lower value 1.05 | locus YLR113W, strain HOG1, stronger effect = lower value 0.965 | locus YLR258W, strain gsy2, stronger effect = lower value 0.926 | locus YLR262C, strain YPT6 (second series), stronger effect = lower value 0.881 | locus YLR370C, strain arc18, stronger effect = lower value 0.978 | locus YLR384C, strain iki3, stronger effect = lower value 1 | locus YML032C, strain rad52, stronger effect = lower value 0.987 | locus YML120C, strain ndi1, stronger effect = lower value 0.99 | locus YML124C, strain tub3, stronger effect = lower value 0.994 | locus YMR078C, strain ctf18, stronger effect = lower value 1.03 | locus YMR125W, strain sto1, stronger effect = lower value 1.07 | locus YMR129W, stronger effect = lower value 0.968 | locus YMR205C, strain PFK2, stronger effect = lower value 0.902 | locus YMR223W, strain ubp8, stronger effect = lower value 0.936 | locus YMR231W, strain pep5, stronger effect = lower value 0.948 | locus YMR307W, strain GAS1, stronger effect = lower value 0.724 | locus YNL067W, strain RPL9B, stronger effect = lower value 0.93 | locus YNL071W, strain lat1, stronger effect = lower value 0.943 | locus YNL183C, strain NPR1, stronger effect = lower value 0.908 | locus YNL248C, strain rpa49, stronger effect = lower value 0.951 | locus YNL250W, strain rad50, stronger effect = lower value 0.999 | locus YNL271C, strain bni1, stronger effect = lower value 1.01 | locus YNL298W, strain CLA4, stronger effect = lower value 0.991 | locus YNL307C, strain MCK1, stronger effect = lower value 0.957 | locus YNL322C, strain KRE1 (second series), stronger effect = lower value 1.05 | locus YNR049C, strain mso1, stronger effect = lower value 0.999 | locus YNR052C, strain pop2, stronger effect = lower value 1 | locus YOL012C, strain htz1 0.443 | locus YOL147C, strain pex11, stronger effect = lower value 1 | locus YOR001W, strain rrp6, stronger effect = lower value 0.988 | locus YOR080W, strain dia2, stronger effect = lower value 0.934 | locus YOR136W, strain idh2, stronger effect = lower value 0.996 | locus YOR144C, strain elg1, stronger effect = lower value 1 | locus YOR231W, strain MKK1, stronger effect = lower value 0.991 | locus YOR270C, strain vph1, stronger effect = lower value 0.849 | locus YOR290C, strain snf2, stronger effect = lower value 1 | locus YOR316C, strain cot1, stronger effect = lower value 0.988 | locus YPL078C, strain atp4, stronger effect = lower value 0.985 | locus YPL240C, strain hsp82, stronger effect = lower value 0.957 | locus YPL241C, strain CIN2, stronger effect = lower value 0.936 | locus YPL256C, strain CLN2, stronger effect = lower value 1 | locus YPR119W, strain clb2, stronger effect = lower value 1.02 | locus YPR141C, strain kar3, stronger effect = lower value 1.01 | locus YPR163C, strain tif3, stronger effect = lower value 0.979
0.719 (active) and 0.977 (inactive): locus YJL095W, strain BCK1, stronger effect = lower value
